The source of these data is ChEMBL document CHEMBL1157539, “Thousands of chemical starting points for antimalarial lead identification” (Nature, 2010).

As a reminder, the Inhibition is the relative decrease from the control value, in per cent.

In the assay the test system is Plasmodium falciparum. Briefly: GSK_TCMDC: Inhibition of Plasmodium falciparum 3D7 in whole red blood cells, using parasite LDH activity as an index of growth. Test compounds present at 2uM. The assay is classed as functional.
As to `COCCCNC(=O)C1CCN(C(c2ccc(Cl)cc2)c2ccc(Cl)cc2)CC1`, the Inhibition was 91%. In turn, `c1cc(Cc2ccc(Nc3c4ccccc4nc4ccccc34)cc2)cc(Nc2c3ccccc3nc3ccccc23)c1` gave an Inhibition of 100%. The value for `CS(=O)(=O)c1ccc(-c2cncc(Cl)n2)cc1` was 100%. Turning to `CCCC(CNCc1cccc(C)c1)CNc1cc(=O)c2ccccc2[nH]1` (centres undefined), the Inhibition was determined as 99%. The value for `CCN1CCN(CCCNc2c3ccc(Cl)cc3nc3ccc(OC)cc23)CC1.Cl` was 97%; that for `COc1ccc2nccc([C@@H](O)CN3CCC(NC(=O)c4cc5cccnc5[nH]4)CC3)c2c1.Cl` was 94%; that for `CS(=O)(=O)Cc1ccc(Nc2nccc(-c3c(-c4cccc(NC(=O)c5c(F)cccc5F)c4)nn4ccccc34)n2)cc1` was 99%. `O=C(NCCCCCN1CCCN(C(=O)Nc2ccc(F)c(C(F)(F)F)c2)CC1)C1CC1c1ccc(Cl)c(Cl)c1` (centres undefined) came in with an Inhibition of 90%. `Br.Cc1cc(Br)c(OCCCON2C(=N)N=C(N)NC2(C)C)c(Br)c1` returned an Inhibition of 95%. Take `O=C(CCCCCNC(=O)c1ccc(O)c(-c2ccc(Cl)c(Cl)c2)c1)NCc1cccc(C(F)(F)F)c1`: the Inhibition worked out at 92%. With `CSc1nnc2n(Cc3ccccc3)c(=O)c3c(n12)-c1ccccc1CC31CCCCC1`, the Inhibition was found to be 93%. As for `O=C(Nc1ccc(N2CCNCC2)nc1)c1oc(-c2ccccc2)nc1C(F)(F)F`, the Inhibition stood at 100%. The value for `Cc1[nH]c(C)c(-c2ccc(Oc3cccc(Cl)c3)cc2)c(=O)c1Cl` was 99%. Take `COc1ccc(/C=C/C(=O)NCCCCCN2CCC(c3c[nH]c4ccccc34)CC2)cc1O`: the Inhibition is 91%.
